Source: the supplement of paper PMC8253809
Where “and” joins values, the source holds several entries; their conditions need not be identical. Equal entries are not always repeated.

Key:
Experiment in all cases: growth inhibition (% activity, log2 RLU normalised to DMSO / staurosporine); higher = more growth inhibition
Settings in all cases: 33 µM
DIPGX29 = test system: DIPGX29 (H3.3 K27M diffuse intrinsic pontine glioma line)
Outline: (§1)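 The growth-inhibition value is the median over replicates. pHGG cell lines and H9-derived neural stem cells on Geltrex-coated 384-well plates received approved drugs by pin tool at a single final concentration of about 33 μM, in triplicate, for 7 days at 37 °C, 5% CO2. CellTiter-Glo luminescence was log2-transformed and normalised per plate to % activity between solvent and positive control wells.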

DIPGX37 = test system: DIPGX37 (H3.3 K27M diffuse intrinsic pontine glioma line)
Outline: as §1

DIPGX7 = test system: DIPGX7 (H3.3 K27M diffuse intrinsic pontine glioma line)
Outline: as §1

DIPGX9 = test system: DIPGX9 (diffuse intrinsic pontine glioma line)
Outline: as §1

HGGX39 = test system: HGGX39 (paediatric high-grade glioma line)
Outline: as §1

HGGX6 = test system: HGGX6 (H3.3 G34R paediatric high-grade glioma line)
Outline: as §1

HNSC = test system: HNSC
Outline: as §1

SUDIPGIV = test system: SUDIPGIV (diffuse intrinsic pontine glioma line)
Outline: as §1

SUDIPGVI = test system: SUDIPGVI (diffuse intrinsic pontine glioma line)
Outline: as §1

SUDIPGXIII = test system: SUDIPGXIII (diffuse intrinsic pontine glioma line)
Outline: as §1

SMILES	growth inhibition (DIPGX29)	growth inhibition (DIPGX37)	growth inhibition (DIPGX7)	growth inhibition (DIPGX9)	growth inhibition (HGGX39)	growth inhibition (HGGX6)	growth inhibition (HNSC)	growth inhibition (SUDIPGIV)	growth inhibition (SUDIPGVI)	growth inhibition (SUDIPGXIII)
CCCCCCCCCCOc1cc2c(O)c(C(=O)OCC)cnc2cc1OCC	-0.3%	-1.31%	1.61%	-0.589%	1.16%	-2.39%	8.91%	1.52%	-8.46%	-1.19%
CN(C/C=C/c1ccccc1)Cc1cccc2ccccc12	1.23%	-0.956%	-0.0716%	1.9%	1.84%	2.12%	-1.49%	0.156%	1.27%	0.316%
CCOC(=O)O[C@]1(C(=O)OCCl)CC[C@H]2[C@@H]3CCC4=CC(=O)C=C[C@]4(C)[C@H]3[C@@H](O)C[C@@]21C	1.63%	4.19%	2.28%	3.44%	2.53%	2.56%	1.32%	-2.17%	3.04%	-2.19%
CC[C@H]1OC(=O)[C@H](C)[C@@H](O[C@H]2C[C@@](C)(OC)[C@@H](O)[C@H](C)O2)[C@H](C)[C@@H](O[C@@H]2O[C@H](C)C[C@H](N(C)C)[C@H]2O)[C@](C)(O)C[C@@H](C)C(=O)[C@H](C)[C@@H](O)[C@]1(C)O	0.288%	-2.96%	0.845%	0.939%	1.08%	-0.333%	2.65%	1.14%	2.66%	-1.2%
OC[C@H]1O[C@H](O[C@]2(CCl)O[C@H](CCl)[C@@H](O)[C@@H]2O)[C@H](O)[C@@H](O)[C@H]1Cl	-2.41%	-0.64%	-2.77%	-3.01%	-2.1%	-2.77%	-5.57%	-0.426%	-3.09%	0.882%
CN(C)C(=O)C(CCN1CCC(O)(c2ccc(Cl)cc2)CC1)(c1ccccc1)c1ccccc1	11.2%	3.96%	9.47%	0.4%	13.9%	9.1%	81.6%	7.8%	3.43%	9.15%
C[N+](C)(C)CCCCCC[N+](C)(C)C	-5.28%	-1.26%	0.491%	-2.94%	-1.88%	-5.38%	11.7%	-2.32%	-9.56%	0.369%
CC(=O)S[C@@H]1CC2=CC(=O)CC[C@]2(C)[C@H]2CC[C@@]3(C)[C@@H](CC[C@@]34CCC(=O)O4)[C@H]12	1.45%	4.15%	2.4%	1.65%	4.84%	2.78%	1.61%	1.73%	2.19%	0.862%
CC(C)C[C@H](NC(=O)[C@H](Cc1ccccc1)NC(=O)c1cnccn1)B(O)O	53.3%	60.7%	60%	59.1%	58.5%	60.1%	64.2%	59.3%	56.3%	69.9%
CCOc1cc(CC(=O)N[C@@H](CC(C)C)c2ccccc2N2CCCCC2)ccc1C(=O)O	0.598%	-0.0763%	1.67%	-0.0677%	0.171%	-1.18%	-2.28%	-0.496%	-6.9%	-1.55%
CCCN[C@H]1CCc2nc(N)sc2C1	-1.19% and -0.0554%	-0.814% and -5.15%	-0.691% and -0.331%	-0.203% and -1.15%	-0.555% and -2.37%	3.71% and 0.0769%	-2.69% and 0.0733%	-0.717% and -1.61%	-0.616% and -4.53%	-6.77% and -0.361%
Nc1nc(N)nc(-c2cc(Cl)ccc2Cl)n1	-2.22%	-3.47%	-1.19%	-0.993%	-0.32%	0.13%	-4.65%	-1.63%	-0.709%	-0.715%
CC1(C)O[C@@H]2[C@@H](CO[C@@]3(COS(N)(=O)=O)OC(C)(C)O[C@@H]23)O1	-3.02%	-1.66%	-1.31%	-2.57%	-2.13%	-3.4%	-3.88%	-3.39%	-3.08%	-0.599%
COc1cc2c(cc1O)CC[C@@H]1[C@@H]2CC[C@]2(C)[C@@H](O)CC[C@@H]12	9.48%	1.66%	9.77%	16.5%	13.2%	11.7%	53.5%	20.7%	-1.23%	1.78%
O=C(Nc1ccccc1)OCC(CN1CCCCC1)OC(=O)Nc1ccccc1 (stereo not given)	-1.04%	-3.49%	-0.617%	-1.45%	-2.3%	-1.35%	9.66%	-3.64%	-7.72%	1.16%
CCCCC(=O)N(Cc1ccc(-c2ccccc2-c2nnn[nH]2)cc1)[C@H](C(=O)O)C(C)C	-2.21%	-1.28%	-0.538%	-0.058%	-2.05%	-0.244%	-3.37%	4.24%	-0.599%	-8.43%
CCc1cccc2c3c([nH]c12)C(CC)(CC(=O)O)OCC3 (stereo not given)	1.41%	0.479%	3.29%	0.48%	2.3%	0.44%	2.88%	-3.78%	1.87%	1.77%
CC1=C(C(=O)OC(C)C)C(c2cccc([N+](=O)[O-])c2)C(C(=O)OC2CN(C(c3ccccc3)c3ccccc3)C2)=C(N)N1 (stereo not given)	9.28%	5.94%	22.2%	3.53%	13.3%	15.6%	58%	14.3%	27.2%	11.7%
CNC(=O)c1ccc(N2C(=S)N(c3ccc(C#N)c(C(F)(F)F)c3)C(=O)C2(C)C)cc1F	0.905%	-0.457%	1.36%	1.43%	6.4%	1.33%	4.97%	1.84%	-1.51%	1.86%
O=C(O)/C=C/c1ccc(Cn2ccnc2)cc1	-4.29% and 0.0234%	-1.97% and 1.55%	-2.07% and 1.39%	-1.94% and 0.49%	-2.45% and 1.57%	-3.87% and 2.09%	1.95% and -1.58%	-2.48% and 0.0369%	-6.52% and 1.83%	-0.879% and -16.2%
Cc1ccc(C)c(OCCCC(C)(C)C(=O)O)c1	-0.441%	-0.0995%	0.0111%	0.88%	0.357%	-0.472%	-1.45%	-0.859%	0.864%	0.0955%

SMILES	growth inhibition (DIPGX29)	growth inhibition (DIPGX37)	growth inhibition (DIPGX7)	growth inhibition (DIPGX9)	growth inhibition (HGGX39)	growth inhibition (HGGX6)	growth inhibition (HNSC)	growth inhibition (SUDIPGIV)	growth inhibition (SUDIPGVI)	growth inhibition (SUDIPGXIII)
Oc1cc(O)c(Cl)cn1	-1.47%	-1.68%	-1.58%	-0.302%	-2.27%	0.219%	-3.27%	-2.24%	-1.42%	0.7%
O=C(O)c1cc(/N=N/c2ccc(S(=O)(=O)Nc3ccccn3)cc2)ccc1O	1.07%	-1.79%	1.57%	0.949%	1.21%	1.04%	-0.205%	0.115%	1.96%	-0.524%
NC(Cc1cc(I)c(Oc2cc(I)c(O)c(I)c2)c(I)c1)C(=O)O (stereo not given)	0.479%	2.96%	-0.171%	1.28%	2.01%	-2.56%	27.8%	10.6%	7.79%	4.24%
NC(=O)c1ncn([C@@H]2O[C@H](CO)[C@@H](O)[C@H]2O)c1N	1.44%	1.81%	1.73%	2.02%	2.08%	0.815%	5.91%	0.00762%	2.75%	-1.11%
COc1cc(C)c(/C=C/C(C)=C/C=C/C(C)=C/C(=O)O)c(C)c1C	5.2%	-2.81%	6.14%	8.33%	7.33%	6.28%	7.89%	6.68%	4.93%	1.6%
CCOC(=O)c1ncn2c1CN(C)C(=O)c1cc(F)ccc1-2	1.51%	1.71%	0.351%	4.52%	2.75%	0.552%	0.0947%	-1.75%	2.57%	2.26%
Oc1ccc(OC2CCCCO2)cc1 (stereo not given)	-0.0269%	0.922%	1.6%	1.43%	2.89%	2.46%	-1.26%	0.845%	0.118%	0.895%
Nc1ncnc2c1ncn2[C@@H]1O[C@H](COP(=O)(O)OP(=O)(O)OP(=O)(O)O)[C@@H](O)[C@H]1O	1.45%	3.53%	0.965%	2.77%	1.53%	2.37%	1.17%	0.305%	3.67%	1.19%
NCCNCCNCCNCCN	1.8%	3.32%	2.9%	2.04%	2.02%	3.41%	4.1%	5.08%	4.87%	0.192%
CCCCCCCCCCCCCCCC[N+](C)(C)C	27.4%	41.6%	34%	22.2%	48.6%	23.6%	59.5%	36.8%	57.8%	18.1%
Cc1ncc(C[n+]2csc(CCO)c2C)c(N)n1	0.631%	-0.256%	-1.44%	0.746%	1.92%	1.62%	-1.01%	-0.371%	0.498%	0.53%
CC(=O)OCC(=O)[C@@]12N=C(C)O[C@@H]1C[C@H]1[C@@H]3CCC4=CC(=O)C=C[C@]4(C)[C@H]3[C@@H](O)C[C@@]12C	2.06%	0.767%	0.297%	4.71%	3.17%	0.221%	1.26%	-3.7%	-1.31%	-1.39%
NCC[C@H](O)C(=O)N[C@@H]1C[C@H](N)[C@@H](O[C@H]2O[C@H](CN)[C@@H](O)[C@H](O)[C@H]2O)[C@H](O)[C@H]1O[C@H]1O[C@H](CO)[C@@H](O)[C@H](N)[C@H]1O	-1.74% and 1.77%	-1.47% and 4.24%	-2.3% and 3.01%	-2.19% and 1.75%	-0.158% and 4.96%	-2.78% and 2.92%	-1.9% and 2.1%	-1.35% and 2.18%	-1.89% and 2.2%	-0.125% and 0.203%
O=S(=O)(O)CCS	-1.06%	0.485%	-0.101%	0.715%	-0.445%	-1.07%	0.589%	-0.0759%	1.78%	-0.97%
CCOc1ccc2ccccc2c1C(=O)N[C@@H]1C(=O)N2[C@@H]1SC(C)(C)[C@@H]2C(=O)O	-3.12%	-0.795%	1.5%	-1.14%	-0.856%	-5.66%	31.9%	-2.67%	-10.4%	2.26%
COc1ccc(/C=C/C(=O)Nc2ccccc2C(=O)O)cc1OC	-0.16%	2.16%	1.32%	-0.609%	-0.29%	-0.75%	3.65%	0.158%	-5.28%	-1.02%
COc1c2occc2cc2ccc(=O)oc12	-0.546%	-5.42%	-1.53%	-1.09%	-2.13%	-2.24%	0.777%	-2.41%	-9.54%	-0.581%
C=C[C@H]1CN2CC[C@H]1C[C@H]2[C@H](O)c1ccnc2ccc(OC)cc12	2.06%	3.05%	2.14%	2.35%	3.17%	1.13%	2.99%	2.17%	4.23%	-0.182%
CO[C@H]1O[C@@H]2O[C@@]3(C)CC[C@H]4[C@H](C)CC[C@@H]([C@H]1C)[C@@]24OO3	0.229%	0.466%	1.37%	2.08%	3.99%	5.37%	3.37%	13.7%	1.25%	14.3%
O=C(CCCN1CCN(c2ccccn2)CC1)c1ccc(F)cc1	1.87%	0.83%	5.21%	1.29%	4.4%	3.31%	1.17%	0.0159%	-3.95%	2.26%
